Experimental data taken from PubChem BioAssay (EPA / NIEHS).
Values joined by “and” are separate entries in the source; they are usually repeats but may differ in a detail not shown here. Equal values may be shown once. Records with an inconclusive call do not appear. Active and inactive are the calls of the source. The calls were made as follows: active = hit-call score of the fitted dose curve at least 0.9, where 1 is the maximum; inconclusive = response in the unintended direction; inactive = score below 0.9.

Test: CCTE_Simmons_CellTiterGLO_HEK293T: Viability Assessment in CCTE's Assays for Thyroperoxidase (TPO) Inhibition, Simmons Lab (AID 2283665);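 as to AC50: cells exposed to compound for 24 h before readout; actives reduce ATP signal below DMSO vehicle meaning cytotoxicity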
Experimental: CCTE_Simmons_CellTiterGLO_HEK293T is a cell-based, single-readout assay that uses HEK293T, a human kidney cell line, with measurements taken at 24 hours after chemical dosing in a 384-well plate.CCTE_Simmons_CellTiterGLO_HEK293T is the assay component measured from the CCTE_Simmons_CellTiterGLO_HEK293T assay. It is designed to make measurements of ATP content, a form of viability reporter, as detected with bioluminescence signals by Luciferase-coupled ATP quantitation technology. This is a secondary cytotoxicity assay to CCTE_Simmons_AUR_TPO to estimate a cellular tolerance limit.Data from the assay component CCTE_Simmons_CellTiterGLO_HEK293T was analyzed at the endpoint, CCTE_Simmons_CellTiterGLO_HEK293T, in the positive analysis fitting direction relative to DMSO as the negative control and baseline of activity. Using a type of viability reporter, measures of ATP content for loss-of-signal activity can be used to understand the viability. This assay was run in parallel with aeid 1508 as a means of indicating the range of chemical cytotoxicity or reactivity. To generalize the intended target to other relatable targets, this assay endpoint is annotated to the cell cycle intended target family, where the subfamily is cytotoxicity.
Human HEK293T cells (GenHunter; Nashville, Tennessee) were seeded overnight in 384-well, solid white assay plates (Greiner, BioExpress) at a density of 10 000 cells per well in 65 ul Dulbecco's Modified Eagle Medium (Life Technologies; Carlsbad, California) supplemented with 1% fetal bovine serum (HyClone; Logan, Utah). Test compounds were administered using the HDRT as described earlier to achieve a 0.5% final DMSO concentration. Cells were then incubated at 37C for 24 hr in a humidified 5% CO2 incubator. Cell Titer Glo (Promega; Madison, WI) reagent (25 ul) was then added by the BioTek MicroFlo and microplates were incubated at room temperature in the dark for 20min. Plates were read on a plate reader (FLUOStar Optima) using an endpoint luminescence protocol (top read). Three biological replicates of technical singles were run for every chemical concentration tested. A titrated range of DCNQ served as a positive control on each plate of the cytotoxicity screening assay.Test chemicals were administered as a titrated series of 8 concentrations from 5 nM up to 87.5 uM [final] for 24 hours prior to single endpoint detection. Three biological replicates of technical singles were run for every chemical concentration tested. Dimethylsulfoxide [DMSO] was used as the vehicle control. Dichlone [DCNQ] was used as the positive control and was administered as a titrated series of 8 concentrations from 1 nM up to 100 uM [final].

| Structure (SMILES) | AC50 | outcome |
| --- | --- | --- |
| C=C1CC[C@H](O)C/C1=C/C=C1\CCC[C@]2(C)[C@@H]([C@H](C)/C=C/[C@H](C)C(C)C)CC[C@@H]12 | 78.7 µM (active) |  |
| COc1ccccc1N=Nc1c(S(=O)(=O)O)cc2cc(S(=O)(=O)O)cc(NC(C)=O)c2c1O | 12.2 µM (active) |  |
| Cc1ccc(S(=O)(=O)Oc2ccc(N=Nc3ccc(-c4ccc(N=Nc5c(O)ccc6cc(S(=O)(=O)O)cc(S(=O)(=O)O)c56)c(C)c4)cc3C)cc2)cc1 | 18.3 µM (active) |  |
| CCc1cc(C(C)(C)C)c(O)c(C(C)(C)C)c1 | 24.3 µM (active) |  |
| CCc1cc(Cc2cc(CC)cc(C(C)(C)C)c2O)c(O)c(C(C)(C)C)c1 | 11.1 µM (active) |  |
| CCCCCCCCC=CCCCCCCCC1=NCCN1CCO | 14 µM (active) and 13.8 µM (active) |  |
| Cc1cc(S(=O)(=O)O)ccc1N=Nc1c(O)ccc2ccccc12 | 24 µM (active) |  |
| CCOc1ccc(N=Nc2ccc(C=Cc3ccc(N=Nc4ccc(OCC)cc4)cc3S(=O)(=O)O)c(S(=O)(=O)O)c2)cc1 | 89.1 µM (active) |  |
| CS(=O)(=O)OCCCCOS(C)(=O)=O |  | inactive |
| COc1ccc(N=Nc2cc(C)c(N=Nc3ccc(S(=O)(=O)O)cc3)cc2OC)cc1 | 77.9 µM (active) |  |
| O=C(O)c1ccc(O)cc1 |  | inactive |
| CCCCCC(C=O)=Cc1ccccc1 | 88.1 µM (active) |  |
| CCCCC(CC)COC(=O)c1ccc(O)cc1 (stereo not drawn) | 24.7 µM (active) |  |
| O=C(Nc1ccc2c(O)c(N=Nc3ccc(N=Nc4ccc(S(=O)(=O)O)cc4)cc3)c(S(=O)(=O)O)cc2c1)c1ccccc1 | 14.4 µM (active) |  |
| CCCCCCCCCCCCCCN(CCO)CCO | 21.4 µM (active) |  |
| CN(C)c1cccc(O)c1 |  | inactive |
| O=C(O)CCCCCCCCC(=O)O |  | inactive |
| CCOC(=O)c1ccc(N)cc1 | 21.1 µM (active) |  |
| O=c1c(O)c(-c2ccc(O)cc2)oc2cc(O)cc(O)c12 |  | inactive |
| Nc1ccc2cc(S(=O)(=O)O)cc(O)c2c1N=Nc1ccccc1C(F)(F)F | 31.1 µM (active) |  |
| Oc1ccc2cc(SSc3ccc4cc(O)ccc4c3)ccc2c1 | 74.3 µM (active) |  |
| CCCCCCCCc1ccc(S(=O)(=O)O)cc1 | 83.5 µM (active) |  |
| [O-]n1ccccc1=S.[O-]n1ccccc1=S.[Zn+2] | 2.57 µM (active) |  |
